Data as given in PubChem BioAssay (NCATS).
Records with an inconclusive call do not appear. Activity calls are given as the source filed them. Unless noted, calls come from the whole dose curve; as a rule, active = well fitted curve in the direction sought with a large enough effect; inconclusive = small, poorly fitted or top-dose-only effect, or another doubt; inactive = no such curve, though single readings can be large; an effect the other way counts as inactive or inconclusive.

How the values were obtained:
[1] = molecular target: Aldehyde dehydrogenase, mitochondrial (Homo sapiens) (UniProt P05091); test: qHTS for Inhibitors of the Aldehyde Dehydrogenase Family (ALDH2) Confirmatory screens (AID 2061303; active = well fitted inhibition curve with a large enough effect; title and protocol of this record describe different tests; note: nearly all actives have a fitted effect of over 45% in size; note: potency is the fitted concentration of half-maximal effect); details: ALDH inhibition qHTS; series mostly up to 45.4 µM
[2] = qHTS for Inhibitors of the Aldehyde Dehydrogenase Family (ALDH1A2, ALDH1A3, ALDH2, ALDH3A1) (AID 2061307); details: ALDH inhibition qHTS; series mostly up to 50.3 µM; note: nearly all actives have a fitted effect of over 50% in size; for Potency: test system not described further here; potency is the fitted concentration of half-maximal effect
[3] = molecular target: Aldehyde dehydrogenase, mitochondrial (Homo sapiens) (UniProt P05091); test: qHTS for Inhibitors of the Aldehyde Dehydrogenase Family (ALDH2) Primary screen (AID 2061308); details: ALDH2 enzyme inhibition qHTS, 1536-well; series mostly up to 56 µM; note: nearly all actives have a fitted effect of over 55% in size; note: potency is the fitted concentration of half-maximal effect
[4] = molecular target: Retinaldehyde dehydrogenase 3 (Homo sapiens) (UniProt P47895); test: qHTS for Inhibitors of the Aldehyde Dehydrogenase Family (ALDH1A3) Confirmatory screens (AID 2061311); details: ALDH inhibition qHTS; series mostly up to 46 µM; note: nearly all actives have a fitted effect of over 60% in size; note: potency is the fitted concentration of half-maximal effect
[5] = molecular target: Retinaldehyde dehydrogenase 3 (Homo sapiens) (UniProt P47895); test: qHTS for Inhibitors of the Aldehyde Dehydrogenase Family (ALDH1A3) Primary screen (AID 2061315); details: ALDH inhibition qHTS; series mostly up to 56 µM; note: potency is the fitted concentration of half-maximal effect
[6] = molecular target: Aldehyde dehydrogenase 1A1 (Homo sapiens) (UniProt P00352); test: qHTS for Inhibitors of the Aldehyde Dehydrogenase Family (ALDH1A1) Confirmatory screens (AID 2061316); details: ALDH inhibition qHTS; series mostly up to 47.3 µM; note: nearly all actives have a fitted effect of over 65% in size; note: potency is the fitted concentration of half-maximal effect
[7] = molecular target: Retinal dehydrogenase 2 (Homo sapiens) (UniProt O94788); test: qHTS for Inhibitors of the Aldehyde Dehydrogenase Family (ALDH1A2) Confirmation screens (AID 2061314); details: ALDH1A2 enzyme inhibition qHTS confirmation; series mostly up to 45.9 µM; note: nearly all actives have a fitted effect of over 65% in size; note: potency is the fitted concentration of half-maximal effect
[8] = molecular target: Retinaldehyde dehydrogenase 3 (Homo sapiens) (UniProt P47895); test: qHTS for Inhibitors of the Aldehyde Dehydrogenase Family (ALDH1A3) Validation screen (AID 2061312); details: ALDH1A3 enzyme inhibition qHTS validation, fluorescence; series mostly up to 84.7 µM; note: nearly all actives have a fitted effect of over 45% in size

Measured: Potency

CCOC(=O)c1ccoc1-c1ccc2ncnc(NCc3ncc[nH]3)c2c1
inactive: [1] | [2] | [3] | [4] | [5]

CN1CCc2sc(NC(=O)Cc3ccccc3)c(C(=O)Nc3ccc(Cl)cc3)c2C1
inactive: [1] | [2] | [3] | [4] | [5]

Cc1cccc(C)c1-n1c(SCC(=O)NCCCCCC(=O)O)nnc1-c1cccc([S+](=O)([O-])N2CCCC2)c1
not listed: [7] | [8]
inactive: all other assays above

N#Cc1c(-c2ccc(F)cc2)no[n+]1[O-]
active: [2] 12.7 µM
inactive: [1] | [3] | [4] | [5]

CN(Cc1cccs1)c1ncnc2ccc(-c3ccc4cnn(C)c4c3)cc12
not listed: [7] | [8]
inactive: all other assays above

Cc1ccc(Nc2nc(C#N)nc(NC3CCCC3)n2)cc1
inactive: [1] | [2] | [3] | [4] | [5]

Oc1cccc2cc(C3CC3)cnc12
active: [2] 0.634 µM | [4] 31.6 µM
inactive: [1] | [3] | [5]

CNc1oc(-c2cccc(-c3ccccc3)c2)nc1C#N
inactive: [3] | [5] | [6]
active: [1] 15.8 µM | [2] 17.8 µM | [4] 25.1 µM

Cc1cccc(Nc2nc(C#N)nc(NC3CCCC3)n2)c1
inactive: [3] | [5]
active: [1] 2.51 µM | [2] 0.447 µM | [4] 17.8 µM

Cc1ccc(Cl)cc1NS(=O)(=O)c1cc2c(cc1F)NC(=O)CC2
inactive: [3] | [5]
active: [1] 12.6 µM | [2] 28.2 µM | [4] 12.6 µM

O=C(Nc1ccc2c(c1)CCC2)Nc1nnc(-c2ccncc2)s1
inactive: [1] | [2] | [3] | [4] | [5]

Cc1cccc(C[C@H](C(=O)O)N2C(=O)c3ccc(C(=O)O)cc3C2=O)c1
not listed: [7] | [8]
inactive: all other assays above

N#Cc1nc(Nc2cccc(Br)c2)nc(NC2CCCC2)n1
active: [2] 10.1 µM
inactive: [1] | [3] | [4] | [5]

CC(=O)c1ccc(N2CCN(C(=O)c3ccc4c(c3)CC(=O)N4)CC2)cc1
inactive: [1] | [2] | [3] | [4] | [5]

Cc1ccc(NS(=O)(=O)c2ccc3c(c2)CC(=O)N3)cc1C
active: [6] 1.59 µM
not listed: [7] | [8]
inactive: all other assays above

COc1ccc(C2Nc3ccccc3C(=O)N2Cc2ccccc2C(F)(F)F)cc1COc1ccc(NC(C)=O)cc1 (stereo not drawn)
active: [1] 0.316 µM | [2] 2.25 µM | [4] 15.9 µM
inactive: [3] | [5]

COc1ccc(C2Nc3ccccc3C(=O)N2Cc2ccc(C(F)(F)F)cc2)cc1COc1ccc(NC(C)=O)cc1 (stereo not drawn)
inactive: [3] | [5]
active: [1] 0.447 µM | [2] 3.57 µM | [4] 2.51 µM | [6] 22.5 µM

COc1cccc(C2c3c(ncn(-c4ccccc4C#N)c3=N)Oc3ccc4ccccc4c32)c1 (stereo not drawn)
active: [4] 25.2 µM
inactive: [1] | [2] | [3] | [5]

CN(C)CCCNc1ncnc2ccc(-c3ccc4c(c3)OCO4)cc12
not listed: [7] | [8]
inactive: all other assays above

COc1ccc(C2=Nn3c(nnc3-c3ccc(OC)c(OC)c3)SC2)c(OC)c1
active: [6] 6.34 µM
not listed: [7] | [8]
inactive: all other assays above

CC(C)(C)CNc1nc(C#N)nc(Nc2ccccc2)n1
active: [2] 12.7 µM
inactive: [1] | [3] | [4] | [5]

COc1ccc(OC)c(-c2nnc3n2N=C(c2ccc(OC)c(OCC4CC4)c2)CS3)c1
active: [6] 2.25 µM
not listed: [7] | [8]
inactive: all other assays above

O=C(O)c1cccc(-c2noc(-c3cccc(Cl)c3)n2)c1
inactive: [1] | [3]
active: [2] 0.381 µM | [4] 0.201 µM | [5] 0.562 µM

Cc1cccc(S(=O)(=O)NC2CCN(C#N)C2)c1 (stereo not drawn)
active: [6] 11.3 µM
not listed: [7] | [8]
inactive: all other assays above

O=C1Cc2cc(S(=O)(=O)N3CCN(c4ccc(C(F)(F)F)cc4)CC3)ccc2N1
not listed: [7] | [8]
inactive: all other assays above

O=C1CCCC2=C1C(c1[nH]ncc1Cl)NC(=S)N2 (stereo not drawn)
inactive: [1] | [2] | [3] | [4] | [5]

O=C(NC1CCCc2c1cnn2-c1ccc(F)cc1F)c1ccc(C(=O)c2ccccc2)cc1 (stereo not drawn)
inactive: [1] | [2] | [3] | [4] | [5]

O=C(NCCN1CCCC1)[C@H](Cc1ccc(OS(=O)(=O)c2cccc3cnccc23)cc1)NS(=O)(=O)c1cccc2cnccc12
inactive: [1] | [2] | [3] | [4] | [5]

COc1ccc(C2Nc3ccccc3C(=O)N2Cc2ccccc2)cc1COc1ccc(NC(=O)c2ccccc2)cc1 (stereo not drawn)
active: [2] 1.59 µM
inactive: [1] | [3] | [4] | [5]

CCOc1ccc(C(=O)Nc2ccc(-c3nc4ccccc4[nH]3)cc2)cc1
not listed: [7] | [8]
inactive: all other assays above

O=C(c1ccc(-c2cc(O)c3ncccc3c2)cc1)N1CCNCC1
active: [4] 11.3 µM
not listed: [7] | [8]
inactive: all other assays above

Cc1ccnc(NC(=S)N2CCN(c3ccc(N)cc3)CC2)c1
inactive: [1] | [2] | [3] | [4] | [5]

CN(Cc1ccco1)c1ncnc2ccc(-c3cccnc3)cc12
inactive: [1] | [2] | [3] | [5]
active: [4] 7.98 µM | [6] 11.3 µM

N=c1c2c(ncn1-c1ccccc1)Oc1ccc3ccccc3c1C2c1ccc2c(c1)CCO2 (stereo not drawn)
active: [1] 14.1 µM | [2] 7.08 µM | [4] 15.8 µM | [6] 31.6 µM
inactive: [3] | [5]

Cn1nnnc1Sc1ncnc2scc(-c3cnc(N)nc3)c12
inactive: [1] | [2] | [3] | [4] | [5]

CCOC(=O)c1cccc(-n2cccc2/C=C2\NC(=O)N(CC(=O)O)C2=O)c1
inactive: [1] | [2] | [3] | [4] | [5]

COc1ccc(C2=Nn3c(nnc3-c3ccccc3C)SC2)cc1
inactive: [1] | [2] | [3] | [4] | [5]

N=c1c2c(ncn1-c1ccccc1)Oc1ccc3ccccc3c1C2c1ccc2c(c1)OCCO2 (stereo not drawn)
not listed: [4] | [8]
inactive: all other assays above

CN(Cc1ncc[nH]1)c1ncnc2ccc(-c3ccc4c(c3)OCO4)cc12
not listed: [4] | [8]
inactive: all other assays above

Cc1cccc(-n2cnc3cc(C(=O)N4CCCC(C)(C)C4)ccc32)c1
inactive: [1] | [2] | [3] | [7] | [5]

CCCCN(C)C(=O)Cn1nc(-c2ccncc2)ccc1=O
inactive: [1] | [2] | [3] | [7] | [5]

CC1(C)S[C@@H]2[C@H](NC(=O)[C@H](NC(=O)N3CCN(S(C)(=O)=O)C3=O)c3ccccc3)C(=O)N2[C@H]1C(=O)O
not listed: [4]
inactive: all other assays above

O=C(NCCc1nc2ccccc2n1CCOc1cccc(Br)c1)C1CCCCC1
inactive: [1] | [2] | [3] | [7] | [5]

COc1ccc(CN(Cc2ccccc2)C(=O)c2ccccc2O)cc1
inactive: [1] | [2] | [3] | [7] | [5]

S=C(Nc1cc(Cl)ccn1)N1CCN(c2ccc3ccccc3n2)CC1
active: [1] 7.94 µM | [2] 14.1 µM | [3] 1.58 µM | [4] 22.5 µM | [6] 5.65 µM
inactive: [5]

COc1ccc(C2Nc3ccccc3C(=O)N2Cc2ccccc2)cc1COc1ccc(C(N)=O)cc1 (stereo not drawn)
active: [1] 5.62 µM | [2] 2.83 µM | [7] 14.1 µM
inactive: [3] | [5]

CCc1c(C)sc(NC(=O)C2CCCCC2C(=O)O)c1C(N)=O (stereo not drawn)
inactive: [1] | [2] | [3] | [7] | [5]

Cc1ccc(OCCn2c(CCNC(=O)CCc3ccc(N)cc3)nc3ccccc32)cc1
inactive: [1] | [2] | [3] | [7] | [5]

Cc1ccc(OCCn2c(CCNC(=O)c3cccs3)nc3ccccc32)cc1
inactive: [1] | [2] | [3] | [5]
active: [7] 31.8 µM | [6] 12.7 µM

COc1cccc(OC)c1C1=Nn2c(nnc2-c2ccccc2C)SC1
inactive: [1] | [2] | [3] | [7] | [5]

CC(=O)N1CCN(C(=S)Nc2cc(C)ccn2)CC1
inactive: [1] | [2] | [3] | [7] | [5]

Cc1ccc(C)c(SC2=NS(=O)(=O)c3ccccc32)c1
not listed: [7] | [8]
inactive: all other assays above

O=S1(=O)N=C(Oc2ccccc2F)c2ccccc21
inactive: [1] | [2] | [3] | [7] | [5]

CCCCNc1nc(C#N)nc(Nc2ccccc2)n1
inactive: [3] | [7] | [5]
active: [1] 2.51 µM | [2] 0.501 µM

O=C(O)CSc1cc(NS(=O)(=O)c2ccc(Br)cc2)c2ccccc2c1O
inactive: [2]
active: [1] 1.79 µM | [3] 7.08 µM | [7] 0.4 µM | [5] 0.631 µM | [6] 0.565 µM

O=C(c1ccccc1)N1CCN(c2nc(-c3ccc(Br)cc3)cs2)CC1
active: [1] 15.8 µM | [2] 15.8 µM
inactive: [3] | [7] | [5]

O=C(Nc1ccc2ccccc2c1)Nc1nnc(-c2cccnc2)s1
inactive: [1] | [2] | [3] | [5]
active: [7] 12.7 µM
